This is part of a sample that, as a whole, favours compounds with a hit. Of some 83,000 tested, about 20% had one in any assay.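 Method: cells in 96-well plates; compound added at one concentration; 48 h incubation; percent growth measured; values under 10 scored active.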 A number with no mark means an inactive call. Activity calls are given as the source filed them.
Experiments:
Assay in all cases: NCI-60 one-dose screen, 48 h (100 = growth as untreated, 0 = no growth, -100 = all killed)
Conditions in all cases: 10 µM unless noted
T-47D breast = test system: T-47D breast
BT-549 breast = test system: BT-549 breast
SW-620 colon = test system: SW-620 colon
MCF7 breast = test system: MCF7 breast
HCT-116 colon = test system: HCT-116 colon
HCC-2998 colon = test system: HCC-2998 colon
KM12 colon = test system: KM12 colon
MDA-MB-435 melanoma = test system: MDA-MB-435 melanoma

## COc1ccc(/C=N/C2=C(C#N)C(c3ccc(OC)cc3)c3ccc4ccccc4c3O2)cc1 (stereo not given)
T-47D breast
  growth: 73.6%
BT-549 breast
  growth: 84%
SW-620 colon
  growth: 43.3%
MCF7 breast
  growth: 34.4%
HCT-116 colon
  growth: 71.7%
HCC-2998 colon
  growth: 97.4%
KM12 colon
  growth: 59.4%

## CCOC(=O)c1ccc(N2NC(=O)/C(=C/c3ccc([N+](=O)[O-])o3)C2=O)cc1
T-47D breast
  growth: 109%
BT-549 breast
  growth: 99.7%
SW-620 colon
  growth: 106%
MCF7 breast
  growth: 89.4%
HCT-116 colon
  growth: 82.2%
HCC-2998 colon
  growth: 103%
KM12 colon
  growth: 106%

## CN1CCN(CC(=O)Nc2nc(-c3cccc(NS(=O)(=O)c4cccc5c(N(C)C)cccc45)c3)cs2)CC1
T-47D breast
  growth: 64.3%
BT-549 breast
  growth: 97.1%
MDA-MB-435 melanoma
  growth: 68.4%
SW-620 colon
  growth: 62.6%
MCF7 breast
  growth: 49.9%
HCC-2998 colon
  growth: 53.6%
KM12 colon
  growth: 71.4%

## COC(=O)[C@]12CC[C@@H](C)[C@H](C)[C@@H]1C1=CC[C@@H]3[C@@]4(C)C(C=O)=C[C@@](C)(COC(C)=O)[C@@H]4C(=O)C[C@@]3(C)[C@]1(C)CC2
T-47D breast
  growth: 39%
BT-549 breast
  growth: 32.4%
SW-620 colon
  growth: 29.1%
MCF7 breast
  growth: 22.7%
HCT-116 colon
  growth: 5.18% (active)
HCC-2998 colon
  growth: 40%
KM12 colon
  growth: 28.4%

## O=C(c1ccc(Nc2nccc(NCCCCNc3ccnc4cc(Cl)ccc34)n2)cc1)N1CCCCC1
T-47D breast
  growth: -33.2% (active)
BT-549 breast
  growth: 97.6%
MDA-MB-435 melanoma
  growth: -67.6% (active)
SW-620 colon
  growth: 2.09% (active)
MCF7 breast
  growth: 4.09% (active)
HCC-2998 colon
  growth: -11.2% (active)
KM12 colon
  growth: 54.2%

## Nc1n[nH]c2cc(F)c([C@@H]3Nc4c(F)cc5[nH]ncc5c4[C@H]4C5CCC(C5)[C@@H]34)cc12 (stereo not given in full)
T-47D breast
  growth: 83.8%
BT-549 breast
  growth: -0.757% (active)
MDA-MB-435 melanoma
  growth: -33.4% (active)
SW-620 colon
  growth: 26.8%
MCF7 breast
  growth: 21.6%
HCC-2998 colon
  growth: 7.27% (active)
KM12 colon
  growth: -40.5% (active)

## COc1cc(C(=O)/C=C/c2c(-c3ccc(F)cc3)nc3sc(C)cn23)cc(OC)c1OC
T-47D breast
  growth: 9.38% (active)
BT-549 breast
  growth: 15%
SW-620 colon
  growth: 30.6%
MCF7 breast
  growth: 29.5%
HCT-116 colon
  growth: 20.1%
HCC-2998 colon
  growth: 68.2%
KM12 colon
  growth: 10.4%

## O=c1[nH]ccc2nc(N3CCC(O)CC3)nc(Nc3ccc(N4CCOCC4)cc3)c12
T-47D breast
  growth: 73%
BT-549 breast
  growth: 29.7%
SW-620 colon
  growth: 39.6%
MCF7 breast
  growth: 44.2%
HCT-116 colon
  growth: 22.8%
HCC-2998 colon
  growth: 80.3%
KM12 colon
  growth: 8.57% (active)

## Cc1cc(NCc2cc(Nc3ccnc4cc(Cl)ccc34)ccc2F)nc(N2CCN(C)CC2)n1
T-47D breast
  growth: -42.4% (active)
BT-549 breast
  growth: 28.2%
SW-620 colon
  growth: 0.137% (active)
MCF7 breast
  growth: 1.13% (active)
HCT-116 colon
  growth: 0.262% (active)
HCC-2998 colon
  growth: -35.2% (active)
KM12 colon
  growth: 14.4%

## Cc1ccc(C(=O)CSc2nc(-c3ccc(Br)cc3)c(C#N)c(=O)[nH]2)cc1
T-47D breast
  growth: 93%
BT-549 breast
  growth: 94%
SW-620 colon
  growth: 92.2%
MCF7 breast
  growth: 101%
HCT-116 colon
  growth: 95.9%
HCC-2998 colon
  growth: 101%
KM12 colon
  growth: 97.4%

## O=C(CCc1nnc(CN(c2ccccc2)c2ccccc2)o1)c1nc2ccccc2[nH]1
T-47D breast
  growth: 74.4%
BT-549 breast
  growth: 84.8%
MDA-MB-435 melanoma
  growth: 94.3%
SW-620 colon
  growth: 103%
MCF7 breast
  growth: 76%
HCC-2998 colon
  growth: 90.3%
KM12 colon
  growth: 99.8%

## COc1cccc(-c2nc3sccn3c2/C=C/C(=O)c2ccc(C(F)(F)F)cc2)c1
T-47D breast
  growth: 64.1%
BT-549 breast
  growth: 87.3%
SW-620 colon
  growth: 66.3%
MCF7 breast
  growth: 65%
HCT-116 colon
  growth: 48.4%
HCC-2998 colon
  growth: 102%
KM12 colon
  growth: 73.1%

## Cc1ccc(C2SCC(=O)N2Cc2ccccc2)cc1 (stereo not given)
T-47D breast
  growth: 95.2%
BT-549 breast
  growth: 99%
MDA-MB-435 melanoma
  growth: 95.4%
SW-620 colon
  growth: 107%
HCT-116 colon
  growth: 94.2%
HCC-2998 colon
  growth: 90.7%
KM12 colon
  growth: 102%

## N=C1C(c2nc(-c3ccc(Br)cc3)cs2)=C(O)CN1Cc1cccnc1
T-47D breast
  growth: 46.3%
BT-549 breast
  growth: 39.9%
SW-620 colon
  growth: 81.5%
MCF7 breast
  growth: 77.9%
HCT-116 colon
  growth: 21.4%
HCC-2998 colon
  growth: 85.9%
KM12 colon
  growth: 61.7%

## Cc1nn(-c2ccccc2)c(Oc2ccc(Cl)cc2)c1/C=N\N=c1/sc2ccccc2n1C
T-47D breast
  growth: 66.4%
BT-549 breast
  growth: 84.1%
MDA-MB-435 melanoma
  growth: 97.2%
SW-620 colon
  growth: 77.8%
MCF7 breast
  growth: 85%
HCC-2998 colon
  growth: 103%
KM12 colon
  growth: 94.6%

## Cc1ccc(N2CCN(C(=S)c3cccs3)CC2)cc1
T-47D breast
  growth: 86.2%
BT-549 breast
  growth: 74.2%
MDA-MB-435 melanoma
  growth: 109%
SW-620 colon
  growth: 108%
MCF7 breast
  growth: 89.3%
HCC-2998 colon
  growth: 94.3%
KM12 colon
  growth: 113%

## N#Cc1c(-c2ccccc2)cc(-c2ccc(Nc3nc(Nc4ccc(F)cc4)nc(Nc4ccc(F)cc4)n3)cc2)nc1N
T-47D breast
  growth: 77%
BT-549 breast
  growth: 101%
SW-620 colon
  growth: 93.9%
MCF7 breast
  growth: 84.3%
HCT-116 colon
  growth: 70.7%
HCC-2998 colon
  growth: 51.8%
KM12 colon
  growth: 95.3%

## CC(C)(C)n1cc(-c2ccnc(NCCCNS(=O)(=O)c3ccccc3)c2)c(-c2ccccc2)n1
T-47D breast
  growth: 9.34% (active)
BT-549 breast
  growth: 53.4%
SW-620 colon
  growth: 77.1%
MCF7 breast
  growth: 62%
HCT-116 colon
  growth: 57.5%
HCC-2998 colon
  growth: 78.1%
KM12 colon
  growth: 71.9%

## O=C(Nc1cccc(Cl)c1)c1cc(N=Nc2ccc([N+](=O)[O-])cc2Cl)ccc1O
T-47D breast
  growth: 53.6%
BT-549 breast
  growth: 81%
SW-620 colon
  growth: 86.1%
MCF7 breast
  growth: 32%
HCT-116 colon
  growth: 52.9%
HCC-2998 colon
  growth: 45.8%
KM12 colon
  growth: 93.7%

## O=c1cc(C2NNC(=S)N2)c2ccc3ccccc3c2o1 (stereo not given)
T-47D breast
  growth: 73.1%
BT-549 breast
  growth: 94%
MDA-MB-435 melanoma
  growth: 102%
SW-620 colon
  growth: 92.2%
MCF7 breast
  growth: 86.9%
HCC-2998 colon
  growth: 113%
KM12 colon
  growth: 100%

## S=C(c1ccc2c(c1)OCO2)N1CCN(c2ccccc2Cl)CC1
T-47D breast
  growth: 94%
BT-549 breast
  growth: 81.6%
SW-620 colon
  growth: 102%
MCF7 breast
  growth: 103%
HCT-116 colon
  growth: 92.3%
HCC-2998 colon
  growth: 113%
KM12 colon
  growth: 103%

## COc1ccc(/C=c2\nc3n(-c4ccccc4)c4nc5c6c(sc5c(=N)n4n-3c2=O)CCCC6)cc1
T-47D breast
  growth: 71.9%
BT-549 breast
  growth: 94.2%
SW-620 colon
  growth: 104%
MCF7 breast
  growth: 71.9%
HCT-116 colon
  growth: 77%
HCC-2998 colon
  growth: 105%
KM12 colon
  growth: 92.5%

## O=C(c1ccccc1)c1c(/C=C/c2ccc(Cl)cc2)nc2ccccc2c1/C=C/c1cccs1
T-47D breast
  growth: 94.6%
BT-549 breast
  growth: 99.3%
MDA-MB-435 melanoma
  growth: 99.1%
SW-620 colon
  growth: 110%
MCF7 breast
  growth: 92.3%
HCC-2998 colon
  growth: 103%
KM12 colon
  growth: 99.3%

## Cn1ccc2c(c1=O)C(=O)c1nccc3c1c-2nc1ccccc13
T-47D breast
  growth: 84.9%
BT-549 breast
  growth: 87.4%
SW-620 colon
  growth: -76.3% (active)
MCF7 breast
  growth: -59.1% (active)
HCT-116 colon
  growth: -94.3% (active)
HCC-2998 colon
  growth: -96.2% (active)
KM12 colon
  growth: -88.1% (active)

## O=C(CSc1nnc(-c2ccc(NC(=O)c3cccnc3)cc2)o1)N[C@@H](Cc1ccc(O)cc1)C(=O)O
T-47D breast
  growth: 86%
BT-549 breast
  growth: 113%
MDA-MB-435 melanoma
  growth: 108%
SW-620 colon
  growth: 111%
MCF7 breast
  growth: 105%
HCC-2998 colon
  growth: 108%
KM12 colon
  growth: 110%

Source: PubChem BioAssay (NCI)
